Assay [1] addresses Retinoic acid receptor RXR-alpha (Homo sapiens) (UniProt P19793). The assay is described as follows: qHTS assay to identify small molecule agonists of the RXR signaling pathway (AID 1159527; calls by dose curve; also: nearly all actives have a fitted effect of over 35% in size). An outline of the steps: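 Agonist mode; 9-cis retinoic acid positive control. HEK 293T UAS-bla reporter cells, 2% charcoal-stripped FBS, 16 hr compound exposure at 37 C/5% CO2. LiveBLAzer B/G FRET substrate 2 hr RT; ex 405, em 460/530 nm.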

Assay [2] in a line: qHTS assay to identify small molecule agonists of the RXR signaling pathway - cell viability counter screen (AID 1159529). Also: series mostly up to about 77 µM; nearly all actives have a fitted effect of over 50% in size. The essentials: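 Luminescence from CellTiter-Glo (30 min, RT) measured viability in the same wells as the beta-lactamase reporter readout. Cells: GeneBLAzer RXR-alpha HEK 293T, 2% charcoal-stripped FBS. Compound exposure 16 hr, 37 C.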
Assay [3] can be described thus: qHTS assay to identify small molecule antagonists of the retinoid acid receptor (RAR) signaling pathway - cell viability counter screen (AID 1159551). Also: nearly all actives have a fitted effect of over 35% in size. The essentials:
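Cytotoxicity counter screen in C3RL4 cells: 6 h compound exposure with 1 uM retinol (final), viability from cellular ATP by luminescence.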

A short description of assay [4]: qHTS assay to identify small molecule antagonists of the retinoic acid receptor (RAR) signaling pathway (AID 1159552; also: nearly all actives have a fitted effect of over 50% in size). The essentials:
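Luminescence from a RARE luciferase reporter in C3RL4 cells served as read-out. Cells received compounds together with 1 uM final retinol and incubated 6 hr at 37 C before detection reagent was added for 30 min at room temperature.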

Assay [5] in a line: qHTS assay to identify small molecule agonists of the retinoic acid receptor (RAR) signaling pathway (AID 1159553). Also: potency is read from the fitted curve at half-maximal effect. The essentials:
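Agonist activity was scored in C3RL4 cells bearing a retinoic acid response element luciferase construct. Cells were treated with compounds for 6 hr at 37 C, and luciferase signal was measured as luminescence.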

Assay [6] in a line: qHTS assay to identify small molecule antagonists of the estrogen related receptor (ERR) signaling pathway from Tox21 library - cell viability counter screen (AID 1224834). Also: nearly all actives have a fitted effect of over 30% in size. The essentials: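 Cytotoxicity of test substances is gauged in the same ERR cells used for the antagonist screen, after 17.5 h of compound treatment at 37 C, by CellTiter-Fluor fluorescence measured after 30 min.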

Assay [7] has as its target Luciferin 4-monooxygenase (Photinus pyralis) (UniProt P08659). The assay is described as follows: qHTS assay to identify small molecule inhibitors of firefly luciferase (AID 1224835). Also: nearly all actives have a fitted effect of over 25% in size. Also: potency is read from the fitted curve at half-maximal effect. An outline of the steps: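 Biochemical qHTS: compounds run as interplate titrations against purified firefly enzyme, with D-luciferin and ATP each at its KM concentration. Light output recorded by CCD imaging.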

The nature of assay [8]: qHTS assay to identify small molecule agonists of the constitutive androstane receptor (CAR) signaling pathway - cell viability counter screen (AID 1224836). Also: series mostly up to about 92 µM; nearly all actives have a fitted effect of over 45% in size. An outline of the steps: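 Viability read-out: CellTiter-Fluor fluorescence after 23 h compound exposure at 37 C/5% CO2 in double-stable HepG2-CYP2B6-hCAR cells, with PK11195 present at 0.75 uM final; compounds tested in 15-point titration.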

Assay [9] can be described thus: qHTS assay to identify small molecule antagonists of the constitutive androstane receptor (CAR) signaling pathway - cell viability counter screen (AID 1224837). Also: series mostly up to about 92 µM; nearly all actives have a fitted effect of over 45% in size. An outline of the steps: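 Multiplexed cytotoxicity read-out for the CAR antagonist screen: double-stable HepG2-CYP2B6-hCAR cells co-treated with 50 nM CITCO (final) and compound over 15 concentrations, incubated 23 hr, then assessed by CellTiter-Fluor fluorescence.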

Assay [10] deals with Nuclear receptor subfamily 1 group I member 3 (Homo sapiens) (UniProt Q14994). Nature of the assay: qHTS assay to identify small molecule antagonists of the constitutive androstane receptor (CAR) signaling pathway (AID 1224838). Also: nearly all actives have a fitted effect of over 40% in size. The essentials:
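Compounds were titrated across 15 concentrations onto HepG2 cells double-stably expressing hCAR and a CYP2B6-2.2kb reporter, together with 50 nM CITCO (final). After 24 h at 37 C, luciferase activity was measured by luminescence.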

Assay [11] has the same target. The assay is described as follows: qHTS assay to identify small molecule agonists of the constitutive androstane receptor (CAR) signaling pathway (AID 1224839). Also: nearly all actives have a fitted effect of over 15% in size. Also: potency is read from the fitted curve at half-maximal effect. An outline of the steps: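 Luminescence read-out (ONE-Glo, 30 min, room temperature) from double-stable HepG2-CYP2B6-hCAR cells exposed 24 h to 15-point compound series in presence of 0.75 uM PK11195 final.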

A short description of assay [12]: qHTS assay to identify small molecule antagonists of the estrogen related receptor signaling pathway with the pleiotropic PPARgamma coactivator (PGC) from Tox21 10K library - cell viability counter screen (AID 1224840; active = well fitted cell-killing curve with a large enough effect in the repeat runs, not every such curve was filed as active; also: nearly all actives have a fitted effect of over 40% in size). The essentials: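 Step one, plate 2,000 PGC/ERR cells per well; step two, incubate 6 h at 37 C/5% CO2; step three, pin-transfer compounds; step four, incubate 17.5 h; step five, add CellTiter-Fluor and read fluorescence after 30 min.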

The nature of assay [13]: qHTS assay to identify small molecule antagonists of the estrogen related receptor signaling pathway with the pleiotropic PPARgamma coactivator (PGC) from Tox21 10K library (AID 1224841; call rule not given here; also: series mostly up to about 92 µM; actives are mostly falling curves and most rising ones were filed inactive; nearly all actives have a fitted effect of over 50% in size). An outline of the steps: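 Antagonism in this quantitative HTS is taken from loss of luciferase signal in PGC/ERR cells. Cells (2,000/well) are treated with compounds in DMSO after a 6 h settling period and read by One-Glo luminescence after 18 h.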

A short description of assay [14]: qHTS assay to identify small molecule agonists of the estrogen related receptor signaling pathway with the pleiotropic PPARgamma coactivator (PGC) from Tox21 10K library (AID 1224842). Also: nearly all actives have a fitted effect of over 15% in size. An outline of the steps: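 PGC/ERR reporter cell line, 2,000 cells per well, incubated 6 h at 37 C before 23 nL compound in DMSO was added. After 18 h at 37 C, One-Glo luminescence read following 30 min at room temperature.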

Records with an inconclusive call do not appear. Unmarked numbers belong to inactive results. The source made the active and inactive calls. Unless noted, calls follow the shape of the dose curve; as a rule, active = well fitted curve in the direction sought with a large enough effect in the repeat runs; inconclusive = weak or mixed curves; inactive = no such curve, though single readings can be large; an effect the other way counts as inactive or inconclusive.
% is scaled to controls: 0 for no effect and ±100 for the full control effect.

Sequence of Luciferin 4-monooxygenase (Photinus pyralis) (P08659 whole entry, looked up): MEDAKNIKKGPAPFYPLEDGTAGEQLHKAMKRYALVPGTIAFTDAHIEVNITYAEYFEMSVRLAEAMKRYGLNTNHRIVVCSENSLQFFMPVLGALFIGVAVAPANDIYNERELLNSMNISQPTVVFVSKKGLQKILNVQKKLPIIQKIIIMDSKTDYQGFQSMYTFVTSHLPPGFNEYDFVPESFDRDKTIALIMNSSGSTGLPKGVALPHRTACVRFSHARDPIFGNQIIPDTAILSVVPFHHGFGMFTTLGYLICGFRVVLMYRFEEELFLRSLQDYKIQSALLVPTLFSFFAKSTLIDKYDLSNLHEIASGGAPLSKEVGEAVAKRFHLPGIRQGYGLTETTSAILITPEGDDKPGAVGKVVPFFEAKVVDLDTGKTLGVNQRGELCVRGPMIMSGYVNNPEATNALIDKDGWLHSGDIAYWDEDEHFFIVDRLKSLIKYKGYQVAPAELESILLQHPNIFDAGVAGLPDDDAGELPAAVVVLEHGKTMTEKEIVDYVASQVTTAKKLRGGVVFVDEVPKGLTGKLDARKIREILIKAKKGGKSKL
Sequence of Nuclear receptor subfamily 1 group I member 3 (Homo sapiens) (Q14994 whole entry, looked up): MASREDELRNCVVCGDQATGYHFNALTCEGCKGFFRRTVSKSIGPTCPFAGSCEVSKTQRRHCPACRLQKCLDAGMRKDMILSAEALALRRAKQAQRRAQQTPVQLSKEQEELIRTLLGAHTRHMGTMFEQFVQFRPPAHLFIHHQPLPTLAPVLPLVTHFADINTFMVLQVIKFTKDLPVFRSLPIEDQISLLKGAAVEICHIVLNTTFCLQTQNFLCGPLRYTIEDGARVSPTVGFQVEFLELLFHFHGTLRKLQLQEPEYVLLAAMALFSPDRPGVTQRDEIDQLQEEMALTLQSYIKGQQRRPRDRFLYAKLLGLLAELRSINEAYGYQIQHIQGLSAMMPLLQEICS
Sequence of Retinoic acid receptor RXR-alpha (Homo sapiens) (P19793 whole entry, looked up): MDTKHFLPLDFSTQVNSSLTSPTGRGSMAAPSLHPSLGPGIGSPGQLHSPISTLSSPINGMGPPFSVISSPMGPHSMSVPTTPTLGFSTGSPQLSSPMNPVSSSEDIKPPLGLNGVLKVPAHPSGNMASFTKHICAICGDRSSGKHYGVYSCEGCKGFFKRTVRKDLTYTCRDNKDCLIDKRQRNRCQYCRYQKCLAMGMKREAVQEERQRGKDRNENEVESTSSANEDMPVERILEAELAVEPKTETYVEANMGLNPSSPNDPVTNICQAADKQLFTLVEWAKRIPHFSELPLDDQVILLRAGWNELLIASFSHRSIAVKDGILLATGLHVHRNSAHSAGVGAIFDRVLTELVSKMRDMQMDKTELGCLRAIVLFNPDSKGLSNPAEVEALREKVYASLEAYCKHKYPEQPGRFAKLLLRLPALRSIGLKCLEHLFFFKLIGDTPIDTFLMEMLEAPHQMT

`O=C(OC1C[C@H]2CC[C@@H](C1)[N+]21CCCC1)C(O)(c1ccccc1)c1ccccc1` (stereo not given in full): the outcome in assay [1], in assay [3] and in assay [4] was inactive. Also, the Potency entry in [2], in assay [5], in assay [6], in assay [7], in assay [8] and in assay [9] was “inactive” in each case. Also, the Potency result in [10] and in [11] was “inactive” in each case.
As for `Cc1cccc(C)c1NC(=O)CN1CCCC1`, the compound was called inactive in [1] and in assay [3]. In addition, the Potency result in [2], in assay [5], in assay [6], in [7], in [8] and in assay [9] was “inactive” in each case.
Regarding `CCCC1CCCC(=O)O1` (stereo not given), the Potency result in assay [2], in assay [5], in assay [6], in assay [7], in assay [8] and in assay [9] was “inactive” each time. The Potency result in assay [10] and in assay [11] was “inactive” in each case. In addition, the compound was classed as inactive in assay [3] and in assay [4].
In the case of `C=CC(=O)NC(C)(C)C`, the Potency entry in assay [2], in [5], in assay [6], in assay [7], in assay [8] and in [9] was “inactive” each time. In addition, the Potency result in [10] and in assay [11] was “inactive” throughout. Also, the compound was called inactive in assay [3] and in assay [4].
In the case of `CS(C)=O`, the Potency entry in assay [2], in [5], in assay [6], in [7], in assay [8] and in assay [9] was “inactive” throughout. In addition, the compound was called inactive in assay [3] and in assay [4].
With `O=C1OC(=O)C2CC=CCC12` (stereo not given), the Potency result in assay [2], in assay [5], in assay [6], in assay [7], in [8] and in assay [9] was “inactive” in each case. The Potency entry in assay [10], in assay [11] and in [12] was “inactive” throughout. Besides, the compound was classed as inactive in [3] and in assay [4].
For `c1ccc(-c2ccc(-c3ccccc3)cc2)cc1`, the values for the activity change, negative = cytotoxicity in [2], in assay [3] and in assay [9] were 4.66% [at 15.8 µM], 4.6% [at 19 µM] and -2.21% [at 19 µM], respectively. Besides, the values for the activity, negative = inhibition in [4] and in [10] were 100% [at 19 µM] and 139% [at 19 µM], respectively. Also, the Potency in assay [5] is 0.996 µM (active); in [7], 0.82 µM (active); in assay [11] it was 3.53 µM (active). The viability change, negative = cytotoxic in [6] is 0.464% [at 19 µM]; in [8] it was 4.23% [at 19 µM]; in [12], 3.19% [at 19 µM].
Take `CCCOC(C)=O`: the Potency entry in assay [2], in [5], in assay [6], in assay [7], in assay [8] and in assay [9] was “inactive” each time. Moreover, the Potency entry in [10], in assay [11] and in assay [12] was “inactive” throughout. Also, the call in [3] and in [4] was inactive.
As for `CCCCCCCCCCCCCCCCN`, the outcome in assay [1] and in assay [3] was inactive. Moreover, the Potency result in assay [2], in assay [5], in [6], in assay [7], in assay [8] and in [9] was “inactive” in each case. In addition, the Potency entry in assay [11] and in assay [12] was “inactive” throughout.
In the case of `CCC(=O)O[C@@H]1C[C@H]2CC[C@]1(C)C2(C)C`, the call in assay [1], in assay [3] and in assay [4] was inactive. The Potency entry in assay [2], in assay [5], in assay [6], in assay [7], in assay [8] and in assay [9] was “inactive” in each case. Besides, the Potency entry in assay [10], in [11], in assay [13] and in assay [14] was “inactive” throughout.
On to `O=c1c2ccccc2oc2ccccc12`, for which the Potency entry in assay [2], in [6], in assay [8], in [9] and in assay [10] was “inactive” each time. For the same compound, the result in assay [3] and in [4] was inactive. The values for the Potency in assay [5], in assay [7] and in assay [11] were 27.3 µM (active), 20 µM (active) and 24.3 µM (active), respectively.
Consider `CCCCCCCCOCCCN`, for which the call in assay [1], in [3] and in assay [4] was inactive. The Potency result in [2], in assay [5], in [6], in [7], in [8] and in [9] was “inactive” each time. Further, the Potency result in [10], in assay [11] and in assay [12] was “inactive” throughout.
